Experimental data as given in paper PMC7826789 (International Journal of Molecular Sciences, 2021).

Assays:
Settings in all cases: Compound Concentration (nM):1000
[1] = tested on: INSRR
[2] = tested on: INSR
[3] = tested on: IRAK1
[4] = tested on: IRAK3
[5] = tested on: IRAK4
[6] = tested on: ITK
[7] = tested on: JAK1(JH1domain-catalytic)
[8] = tested on: JAK1(JH2domain-pseudokinase)
[9] = tested on: JAK2(JH1domain-catalytic)
[10] = tested on: JAK3(JH1domain-catalytic)
[11] = tested on: T1, JNK1
T1 construct: gene MAPK8

[12] = tested on: T2, JNK2
T2 construct: gene MAPK9

[13] = tested on: T3, JNK3
T3 construct: gene MAPK10

[14] = tested on: KIT(A829P)
[15] = tested on: KIT(D816H)
[16] = tested on: KIT(D816V)
[17] = tested on: KIT(L576P)
[18] = tested on: KIT(V559D)
[19] = tested on: KIT(V559D,T670I)
[20] = tested on: KIT(V559D,V654A)
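Also: KINOMEscan scanMAX binding as percent activity remaining versus control; lower means stronger binding.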

Row | SMILES | Percent Control [1] | Percent Control [2] | Percent Control [3] | Percent Control [4] | Percent Control [5] | Percent Control [6] | Percent Control [7] | Percent Control [8] | Percent Control [9] | Percent Control [10] | Percent Control [11] | Percent Control [12] | Percent Control [13] | Percent Control [14] | Percent Control [15] | Percent Control [16] | Percent Control [17] | Percent Control [18] | Percent Control [19] | Percent Control [20]
1 | NS(=O)(=O)c1ccc(N/N=C2\C(=O)Nc3ccc(C(=O)NCc4ccncc4)cc32)cc1 [GW300657X] | 89% | 100% | 71% | 91% | 96% | 99% | 88% | 50% | 64% | 37% | 55% | 40% | 38% | 47% | 14% | 61% | 83% | 87% | 89% | 100%
2 | CCn1c(-c2nonc2N)nc2c(C#CC(C)(C)O)nc(OCCNC)cc21.Cl [GSK949675] | 100% | 100% | 92% | 100% | 88% | 100% | 100% | 100% | 96% | 87% | 97% | 100% | 96% | 98% | 22% | 13% | 100% | 100% | 100% | 100%
3 | C/C(Nc1ccc(S(N)(=O)=O)cc1)=C1/C(=O)Nc2ccccc21 [GW335962X] | 100% | 66% | 82% | 88% | 91% | 100% | 100% | 61% | 73% | 52% | 32% | 31% | 30% | 76% | 73% | 92% | 90% | 100% | 80% | 87%
4 | Cl.O=S1CCN(Cc2ccc(-c3ccc4ncnc(Nc5ccc(OCc6ccccc6)c(F)c5)c4c3)o2)CC1 [GW576924A] | 100% | 100% | 100% | 100% | 100% | 100% | 100% | 89% | 100% | 100% | 100% | 100% | 100% | 100% | 100% | 100% | 100% | 100% | 94% | 100%
5 | COc1ccc2[nH]c3c4[nH]c5ccc(OC)cc5c4c4c(c3c2c1)C(=O)NC4=O [GW296115X] | 95% | 66% | 94% | 66% | 76% | 89% | 100% | 39% | 84% | 47% | 82% | 55% | 31% | 15% | 6.6% | 1.7% | 8.2% | 9% | 49% | 66%
6 | Cl.O=C(Nc1ccc(Oc2ccc3[nH]c(NC(=O)c4ccccc4)nc3c2)cc1)Nc1cc(C(F)(F)F)ccc1F [GW709042A] | 100% | 85% | 89% | 100% | 86% | 100% | 99% | 96% | 100% | 77% | 85% | 99% | 100% | 20% | 84% | 79% | 2.9% | 0.8% | 4.9% | 20%
7 | Cc1cc(O)cc(C)c1/C=C/c1cncc(C(N)=O)c1 [GW435821X] | 100% | 93% | 100% | 100% | 100% | 94% | 100% | 59% | 92% | 100% | 84% | 100% | 100% | 92% | 65% | 90% | 4.4% | 1% | 100% | 95%
8 | NS(=O)(=O)c1ccc(Nc2ncc(-c3ccccc3)o2)cc1 [GW572399X] | 100% | 100% | 99% | 100% | 100% | 90% | 100% | 87% | 100% | 71% | 64% | 100% | 99% | 92% | 100% | 100% | 37% | 26% | 92% | 100%
9 | CC1=C(C(=O)Nc2ccc3[nH]ncc3c2)C(c2ccc3ccccc3c2)CC(=O)N1 (stereo not shown) [GSK270822A] | 100% | 100% | 72% | 67% | 100% | 75% | 82% | 90% | 9.6% | 3.4% | 78% | 80% | 82% | 55% | 70% | 78% | 71% | 72% | 84% | 98%
10 | NS(=O)(=O)c1ccc(N/N=C2\C(=O)Nc3ccc(C(=O)NCCc4c[nH]cn4)cc32)cc1 [GW300660X] | 100% | 96% | 82% | 100% | 99% | 100% | 100% | 20% | 80% | 64% | 61% | 89% | 96% | 85% | 41% | 94% | 100% | 100% | 100% | 100%
11 | COc1ccc2cc(-c3c(-c4ccncc4)nc(-c4ccc(S(C)(=O)=O)cc4C)n3C)ccc2c1 [SB-633825] | 89% | 100% | 68% | 75% | 81% | 60% | 100% | 75% | 72% | 63% | 73% | 24% | 20% | 52% | 46% | 74% | 77% | 65% | 88% | 89%
12 | COc1cccc(-c2c[nH]c3c(N/N=C/c4ccncc4)ncnc23)c1 [GW814408X] | 100% | 93% | 23% | 76% | 59% | 96% | 75% | 80% | 31% | 18% | 99% | 97% | 90% | 27% | 12% | 9.8% | 2.1% | 1.7% | 12% | 33%
13 | CC1=C(C(=O)Nc2ccc3[nH]ncc3c2)C(c2ccc(Cl)c(Cl)c2)CC(=O)N1 (stereo not shown) [GSK299115A] | 100% | 100% | 88% | 56% | 100% | 74% | 41% | 86% | 13% | 9.3% | 84% | 73% | 77% | 79% | 78% | 94% | 100% | 100% | 94% | 100%
14 | COc1cc2ncnc(Nc3ccc4c(cnn4Cc4ccccc4)c3)c2cc1OC.Cl [GW282449A] | 100% | 100% | 100% | 100% | 100% | 100% | 100% | 92% | 100% | 100% | 100% | 100% | 100% | 100% | 100% | 100% | 100% | 98% | 100% | 93%
15 | COc1cc(C)c(N(C)C(=O)CN(C)C)cc1Nc1nc(Nc2cccc(F)c2C(N)=O)c2cc[nH]c2n1 [GSK2219385] | 2.9% | 4.3% | 95% | 97% | 95% | 99% | 88% | 81% | 100% | 92% | 88% | 74% | 83% | 100% | 60% | 81% | 100% | 100% | 100% | 93%
16 | COC(=O)Nc1nc2ccc(Oc3ccc(NC(=O)Nc4cc(C(F)(F)F)ccc4F)cc3)cc2s1.Cl [GW693917A] | 100% | 68% | 97% | 100% | 90% | 74% | 71% | 80% | 57% | 61% | 87% | 60% | 79% | 1.9% | 39% | 61% | 0% | 0.2% | 2.5% | 20%
17 | COc1cc2ncn(-c3cc(O[C@H](C)c4ccccc4Cl)c(C(N)=O)s3)c2cc1OC [GSK237701A] | 100% | 100% | 64% | 70% | 98% | 82% | 100% | 70% | 46% | 100% | 88% | 79% | 81% | 11% | 14% | 14% | 34% | 33% | 12% | 81%
18 | Cl.O=C(O[C@H]1CN[C@H](C#Cc2cc3ncnc(Nc4ccc5c(cnn5Cc5ccccc5)c4)c3s2)C1)N1CCOCC1 [GSK200398A] | 100% | 77% | 100% | 77% | 96% | 100% | 96% | 91% | 99% | 90% | 90% | 91% | 88% | 100% | 69% | 100% | 100% | 100% | 87% | 100%
19 | Cl.c1ccc(Cc2nc3ccc(Nc4ncnc5ccccc45)cc3[nH]2)cc1 [GR269666A] | 100% | 100% | 100% | 100% | 100% | 100% | 100% | 88% | 100% | 100% | 91% | 100% | 100% | 100% | 100% | 100% | 100% | 91% | 100% | 85%
20 | Cl.O=C(Nc1ccc(Oc2ccc3[nH]c(NC(=O)c4ccco4)nc3c2)cc1)Nc1cc(C(F)(F)F)ccc1F [GW683134A] | 100% | 88% | 91% | 100% | 89% | 97% | 100% | 90% | 94% | 87% | 85% | 86% | 100% | 15% | 96% | 48% | 0% | 0% | 2.3% | 10%
